# Several values for one entry are separate records, joined by “and”; a condition that tells them apart may be missing. Equal entries are not always repeated. Records with an inconclusive call do not appear. Where a call stands in place of a potency, no number is given. Activity calls are given as the source filed them. Unless noted, the call rests on the fitted dose curve; in most records, active means well fitted curve in the direction sought with a large enough effect; inconclusive means small, poorly fitted or top-dose-only effect, or another doubt; inactive means no such curve, though single readings can be large; an effect the other way counts as inactive or inconclusive.
# Tests used:
# [1] = target: Glutathione peroxidase 1 (Homo sapiens) (UniProt P07203); assay: Primary qHTS Assay for Inhibitors of Recombinant Selenoprotein Glutathione Peroxidase 1 (GPX1) (AID 1845191); settings: recombinant GPX1, GR-coupled NADPH fluorescence, 15 min; series mostly up to 48.8 µM; further: nearly all actives have a fitted effect of over 65% in size; further: potency means the concentration at half of the fitted maximal effect
# Chain of Glutathione peroxidase 1 (Homo sapiens) (P07203 whole entry, looked up): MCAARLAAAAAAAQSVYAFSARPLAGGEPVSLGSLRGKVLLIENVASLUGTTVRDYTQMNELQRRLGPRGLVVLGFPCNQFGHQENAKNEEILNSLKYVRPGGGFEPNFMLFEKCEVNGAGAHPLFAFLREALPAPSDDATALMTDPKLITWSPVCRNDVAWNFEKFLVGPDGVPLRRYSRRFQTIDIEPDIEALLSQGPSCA
# How it was run: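 NADPH consumption tracked by fluorescence at 340/450 nm between t=0 and t=15 min, room temperature. Final mix: 10 nM GPX1, 100 nM glutathione reductase, 1 mM GSH, 0.5 mM NADPH, 0.5 mM cumene hydroperoxide, 0.01% BSA; 30 min compound–enzyme preincubation.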
# [2] = target: Phospholipid hydroperoxide glutathione peroxidase GPX4 (Homo sapiens) (UniProt P36969); assay: Primary qHTS Assay for Inhibitors of Recombinant Selenoprotein Glutathione Peroxidase 4 (GPX4) (AID 1845192); settings: recombinant GPX4, GR-coupled NADPH fluorescence, 15 min; series mostly up to 50 µM; further: nearly all actives have a fitted effect of over 65% in size; further: potency means the concentration at half of the fitted maximal effect
# Chain of Phospholipid hydroperoxide glutathione peroxidase GPX4 (Homo sapiens) (P36969 whole entry, looked up): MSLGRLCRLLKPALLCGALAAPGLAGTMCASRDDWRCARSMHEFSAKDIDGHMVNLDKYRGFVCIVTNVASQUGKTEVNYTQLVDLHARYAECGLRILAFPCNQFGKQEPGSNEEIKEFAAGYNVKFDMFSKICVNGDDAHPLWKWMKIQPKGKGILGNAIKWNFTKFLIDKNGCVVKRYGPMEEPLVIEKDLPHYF
# How it was run: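 NADPH consumption followed by fluorescence at 340/450 nm, t=0 and after 15 min at room temperature. Reaction started with cumene hydroperoxide (0.5 mM final) after 30 min compound–GPX4 preincubation; final 200 nM GPX4, 100 nM GR, 1 mM GSH, 0.5 mM NADPH.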
# [3] = Cell Viability - LYMP2-020 (AID 986); settings: series mostly up to 92.2 µM; further: nearly all actives have a fitted effect of over 55% in size
# How it was run: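 qHTS, 2500 cells/well; 5 hr then 24 hr compound exposure, 37 C; CellTiter-Glo luminescence after 30 min RT; ATP decrease taken as cytotoxicity; AC50 via Hill equation; tetraoctylammonium bromide positive control.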
# [4] = Cell Viability - LYMP1-002 - Assay at 24 hr (AID 993); settings: LYMP1-002 lymphoblastoid cells viability; series mostly up to 92.2 µM
# How it was run: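 CellTiter-Glo luminescence (intracellular ATP) after 24 h compound exposure, 37 C, in LYMP1-002 human lymphoblastoid cells; decreased ATP taken as cytotoxicity. AC50 from standard Hill fit of concentration-response curves.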
# [5] = qHTS assay for cell viability of HEK293 cells (AID 743288); settings: ATP luminescence (CellTiter-Glo), 18 h; max response: stronger effect = lower value; further: nearly all actives have a fitted effect of over 50% in size; further: potency means the concentration at half of the fitted maximal effect
# How it was run: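 After 18 h compound exposure at 37 C, parental HEK293 cells (2,000/well) are lysed with CellTiter-Glo and luminescence is read following 30 min at room temperature.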
# [6] = Cell Viability - SK-N-SH (AID 435; calls by dose curve;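 further: potency means the concentration at half of the fitted maximal effect; compound exposure lasted 40 h at 37 °C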); settings: SK-N-SH neuroblastoma cell viability qHTS
# How it was run: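 SK-N-SH human neuroblastoma cells (1500/well) were exposed to compounds in complete medium for 40 h at 37 °C, and intracellular ATP was then measured by CellTiter-Glo luminescence. AC50 was taken from Hill fits, normalized to DMSO and 100 uM tamoxifen.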
# [7] = Cell Viability - LYMP2-023 (AID 975); settings: LYMP2-023 lymphoblastoid cell viability; series mostly up to 92.2 µM;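 further: cellular ATP measured by luciferase luminescence as viability proxy; nearly all actives have a fitted effect of over 55% in size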
# How it was run: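 CellTiter-Glo luminescence after 30 min at room temperature; decrease in intracellular ATP reflects toxicity. Cells: human lymphoblastoid line, 2500/well, 24 hr compound exposure at 37 C. AC50 fitted to standard Hill equation from concentration-response.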
# [8] = target: Glucocorticoid receptor (Homo sapiens) (UniProt P04150); assay: qHTS assay for small molecule antagonists of glucocorticoid receptor signaling (AID 588533; active means well fitted inhibition curve with a large enough effect in the signal ratio, with a control signal flat, not every such curve was filed as active; the % refers to the signal ratio;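 further: cells stimulated with 2 nM dexamethasone as agonist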); settings: HeLa MMTV-bla, GRE beta-lactamase ratio, antagonist mode, 18 h; series mostly up to 76.8 µM
# Chain of Glucocorticoid receptor (Homo sapiens) (P04150 whole entry, looked up): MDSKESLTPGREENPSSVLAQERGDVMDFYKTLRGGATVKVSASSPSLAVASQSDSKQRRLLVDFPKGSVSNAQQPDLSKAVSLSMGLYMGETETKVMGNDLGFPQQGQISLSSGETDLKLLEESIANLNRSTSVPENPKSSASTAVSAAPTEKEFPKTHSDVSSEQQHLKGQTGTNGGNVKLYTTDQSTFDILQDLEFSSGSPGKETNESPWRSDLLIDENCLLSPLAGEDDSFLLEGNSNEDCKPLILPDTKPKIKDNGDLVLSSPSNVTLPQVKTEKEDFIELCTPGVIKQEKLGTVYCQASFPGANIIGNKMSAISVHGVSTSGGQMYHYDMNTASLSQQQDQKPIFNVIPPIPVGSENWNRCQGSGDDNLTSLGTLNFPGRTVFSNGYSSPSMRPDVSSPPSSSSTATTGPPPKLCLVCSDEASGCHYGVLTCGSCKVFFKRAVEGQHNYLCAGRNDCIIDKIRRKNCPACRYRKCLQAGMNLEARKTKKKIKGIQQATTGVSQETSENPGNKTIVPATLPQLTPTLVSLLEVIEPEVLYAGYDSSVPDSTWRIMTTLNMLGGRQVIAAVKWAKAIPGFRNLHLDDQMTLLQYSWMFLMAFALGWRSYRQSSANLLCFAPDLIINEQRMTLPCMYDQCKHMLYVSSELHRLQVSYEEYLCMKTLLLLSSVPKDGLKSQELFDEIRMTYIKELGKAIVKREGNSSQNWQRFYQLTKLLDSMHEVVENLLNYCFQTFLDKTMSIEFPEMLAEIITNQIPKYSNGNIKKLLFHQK
# How it was run: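 Antagonist-mode qHTS: compound titrations added to GRE-bla HeLa cells, then dexamethasone 2 nM final; 18 h, 37 C. CCF4 FRET fluorescence normalized to dexamethasone and DMSO; IC50 from Hill fit.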
# [9] = qHTS assay for small molecule antagonists of peroxisome proliferator-activated receptor delta signaling (AID 588535; active means well fitted inhibition curve with a large enough effect in the signal ratio, with a control signal flat, not every such curve was filed as active; the % refers to the signal ratio;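 on max response: cells co-treated with a PPAR-delta agonist as stimulator during compound exposure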); settings: HEK293T PPARd-UAS-bla, beta-lactamase FRET ratio, 18 h; 460 nm channel
# How it was run: (§1)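 Antagonist-mode qHTS using GeneBLAzer PPAR-delta-UAS-bla HEK293T cells; compound exposure 18 hrs at 37 C over a titration. Ratiometric CCF4 fluorescence at 460/530 nm; concentration-response points fitted to the Hill equation.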
# [10] = target: Peroxisome proliferator-activated receptor delta (Homo sapiens) (UniProt Q03181); assay: as above; settings: HEK293T PPARd-UAS-bla, beta-lactamase FRET ratio, 18 h; series mostly up to 76.7 µM
# Chain of Peroxisome proliferator-activated receptor delta (Homo sapiens) (Q03181 whole entry, looked up): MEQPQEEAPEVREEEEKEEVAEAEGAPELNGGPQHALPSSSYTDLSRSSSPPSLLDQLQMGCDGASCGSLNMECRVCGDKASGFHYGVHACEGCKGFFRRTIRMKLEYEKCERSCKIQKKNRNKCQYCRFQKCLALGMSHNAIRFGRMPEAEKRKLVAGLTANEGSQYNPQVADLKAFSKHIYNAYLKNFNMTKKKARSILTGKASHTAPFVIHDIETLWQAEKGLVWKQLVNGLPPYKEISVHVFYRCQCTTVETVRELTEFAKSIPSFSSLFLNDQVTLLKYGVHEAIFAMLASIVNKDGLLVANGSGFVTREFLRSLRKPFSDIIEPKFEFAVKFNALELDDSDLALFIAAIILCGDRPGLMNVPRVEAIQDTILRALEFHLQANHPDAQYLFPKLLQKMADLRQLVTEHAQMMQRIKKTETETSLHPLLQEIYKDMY
# How it was run: as §1
# [11] = target: Peroxisome proliferator-activated receptor gamma (Homo sapiens) (UniProt P37231); assay: qHTS assay for small molecule antagonists of peroxisome proliferator-activated receptor gamma signaling (AID 588537; active means well fitted inhibition curve with a large enough effect in the signal ratio, with a control signal flat, not every such curve was filed as active; the % refers to the signal ratio;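 further: reporter cells co-stimulated with 50 nM rosiglitazone agonist during compound treatment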); settings: HEK293 PPARg-UAS-bla, beta-lactamase ratio, antagonist mode; series mostly up to 76.8 µM
# Chain of Peroxisome proliferator-activated receptor gamma (Homo sapiens) (P37231 whole entry, looked up): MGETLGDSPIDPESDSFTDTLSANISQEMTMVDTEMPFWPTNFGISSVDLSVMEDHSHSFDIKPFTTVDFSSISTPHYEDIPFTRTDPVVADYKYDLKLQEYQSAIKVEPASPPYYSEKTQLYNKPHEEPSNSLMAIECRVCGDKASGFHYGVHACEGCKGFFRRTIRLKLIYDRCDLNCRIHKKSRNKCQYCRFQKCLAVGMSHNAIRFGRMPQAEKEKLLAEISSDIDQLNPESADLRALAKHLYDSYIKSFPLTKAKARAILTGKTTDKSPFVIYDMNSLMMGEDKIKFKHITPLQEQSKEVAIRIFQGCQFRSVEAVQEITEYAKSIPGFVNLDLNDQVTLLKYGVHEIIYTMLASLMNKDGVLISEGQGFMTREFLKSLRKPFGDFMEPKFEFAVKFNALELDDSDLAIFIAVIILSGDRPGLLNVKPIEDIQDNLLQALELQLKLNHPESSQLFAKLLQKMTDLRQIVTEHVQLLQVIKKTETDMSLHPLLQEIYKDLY
# How it was run: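 Cell-based beta-lactamase assay; GW9662 served as the antagonist control. Stimulation used rosiglitazone, final 50 nM, 16 h, 37 C.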
# [12] = Cellular Toxicity (caspase-3) BJ (AID 658); settings: BJ fibroblasts, luminescence, normalized: DMSO 0%, staurosporine 100%; series mostly up to 91.7 µM;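 further: cells exposed to compound for 16 hours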
# How it was run: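 Caspase-Glo 3/7 luminescence, read 1 hr after reagent at room temperature, in normal BJ fibroblasts exposed 16 hours at 37 °C. AC50 values from Hill-equation concentration-response, scaled between DMSO basal and 10 uM staurosporine as 100%.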
# [13] = Cell Viability - LYMP2-014 (AID 983); settings: LYMP2-014 lymphoblastoid cells, viability qHTS; series mostly up to 92.2 µM; further: nearly all actives have a fitted effect of over 50% in size
# How it was run: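 2500 cells/well, 5 hr 37 C; cpd 24 hr 37 C, complete medium; CellTiter-Glo 30 min RT, luminescence; ATP loss = toxicity; AC50 via Hill eqn; tetraoctylammonium bromide positive control.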
# [14] = qHTS assay for small molecule agonists of the antioxidant response element (ARE) signaling pathway (AID 651741; active means well fitted activation curve with a large enough effect in the signal ratio; the % refers to the signal ratio; further: potency means the concentration at half of the fitted maximal effect); settings: HepG2 ARE-bla reporter, beta-lactamase FRET ratio, 16 h; series mostly up to 96 µM
# How it was run: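 Agonist activity is measured as ARE-driven beta-lactamase expression in a stable HepG2 reporter line, using 16 h compound treatment at 37 C and a FRET substrate fluorescence readout after 2 h.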
# [15] = Cell Viability - LYMP2-005 (AID 967); settings: LYMP2-005 lymphoblastoid cell viability; series mostly up to 92.2 µM
# How it was run: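 CellTiter-Glo luminescence (cellular ATP) read-out; LYMP2-005 lymphoblastoid cells, 2500/well, 5 h pre-incubation, then 24 h compound exposure at 37 C in complete medium. Tetraoctylammonium bromide positive control; AC50 by standard Hill fit.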
# [16] = target: Bile acid receptor (Homo sapiens) (UniProt Q96RI1); assay: qHTS assay for small molecule antagonists of farnesoid X receptor signaling (AID 588526; calls by dose curve); settings: HEK293T FXR-UAS-bla, beta-lactamase ratio, antagonist mode; series mostly up to 76.7 µM
# Chain of Bile acid receptor (Homo sapiens) (Q96RI1 whole entry, looked up): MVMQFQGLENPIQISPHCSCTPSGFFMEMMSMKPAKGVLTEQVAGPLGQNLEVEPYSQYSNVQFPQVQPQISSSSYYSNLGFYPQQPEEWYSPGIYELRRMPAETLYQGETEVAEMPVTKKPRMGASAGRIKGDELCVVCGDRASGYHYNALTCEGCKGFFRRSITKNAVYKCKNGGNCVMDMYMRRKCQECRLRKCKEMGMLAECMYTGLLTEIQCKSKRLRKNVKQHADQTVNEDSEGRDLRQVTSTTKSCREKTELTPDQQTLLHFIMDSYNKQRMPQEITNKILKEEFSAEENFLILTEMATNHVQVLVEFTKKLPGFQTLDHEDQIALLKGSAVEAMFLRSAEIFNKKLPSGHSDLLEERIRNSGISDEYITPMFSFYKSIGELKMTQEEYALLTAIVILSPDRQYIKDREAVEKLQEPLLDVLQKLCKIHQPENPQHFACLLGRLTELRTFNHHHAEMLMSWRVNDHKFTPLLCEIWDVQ
# How it was run: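 Beta-lactamase reporter antagonist mode: HEK293T FXR-UAS-bla cells, titrated compound, CDCA stimulation, 16 h 37 C, CCF4 dye 2 h RT. Data normalized to CDCA 50 uM and DMSO; Hill-fit IC50.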
# [17] = qHTS assay to identify small molecules that stimulate interleukin-8 (IL-8) secretion (AID 651758; active means well fitted activation curve with a large enough effect in the signal ratio; the % refers to the signal ratio); settings: HTRF ratio (665/615); series mostly up to 92.2 µM
# How it was run: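 Secreted IL-8 measured homogeneously by TR-FRET (two labelled anti-IL-8 antibodies, 1-3 h at room temperature) after a 16 h, 37 C compound treatment of THP-1 cells at 2000 cells/well.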
# [18] = Cell Viability - LYMP2-001 (AID 921); settings: LYMP2-001 lymphoblastoid cell viability; series mostly up to 92.2 µM; further: nearly all actives have a fitted effect of over 70% in size
# How it was run: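 Human lymphoblastoid cells (Coriell), 2500 per well, were preincubated 5 hr at 37 C, then exposed to compounds in complete medium for 24 hr at 37 C. Cellular ATP was read by CellTiter-Glo luminescence; AC50 from Hill fits of concentration-response data.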
# [19] = qHTS assay for small molecule activators of the nuclear factor-kappa B (NF-kB) signaling pathway (AID 651749; active means well fitted activation curve with a large enough effect in the signal ratio; the % refers to the signal ratio); settings: NF-kB-bla ME-180 cells, beta-lactamase FRET ratio, 16 h; stronger effect = higher value
# How it was run: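 FRET-based beta-lactamase detection in ME-180 cells reports NF-kB response-element-driven transcription following overnight (16 hr) compound treatment.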
structure (smiles),measurement,setting,value
CN(C)CCCOc1ccc(-c2ccc3ncc4c(c3c2)n(C2CCOCC2)c(=O)n4C)cn1,Potency,[1],inactive
same,Potency,[2],inactive
N[C@@H](C(=O)N[C@@H]1C(=O)N2C(C(=O)O)=C(Cl)CC[C@H]12)c1ccccc1,Potency,[1],inactive
same,Potency,[2],inactive
O[C@@H]([C@H](O)[C@@H](O)CBr)[C@@H](O)CBr,Potency,[3],inactive
same,Potency,[4],inactive
same,max response,[5],-10.9% (inactive)
same,Potency,[1],inactive
same,Potency,[2],inactive
Cc1cnc(C(=O)N[C@H]2CCCCC/C=C/[C@@H]3C[C@@]3(C(=O)NS(=O)(=O)C3CC3)NC(=O)[C@@H]3C[C@@H](Oc4nc5ccccc5c5ccccc45)CN3C2=O)cn1,Potency,[2],3.98 µM (active)
Cc1ccc(N)c([N+](=O)[O-])c1,Potency,[6],> 92 µM (inactive)
same,Potency,[7],inactive
same,Potency,[3],inactive
same,Potency,[4],inactive
same,Potency,[8],inactive
same,max response,[9],-16.3% and -11.9%
same,Potency,[10],inactive
same,outcome,[11],inactive
COc1ccc2nc(N)sc2c1,Potency,[6],> 92 µM (inactive)
same,outcome,[12],inactive
same,Potency,[13],inactive
same,Potency,[8],inactive
same,Potency,[14],54.5 µM (active)
Cc1ccc([N+](=O)[O-])c(C)c1,Potency,[6],> 92 µM (inactive)
same,Potency,[15],inactive
same,Potency,[7],inactive
same,Potency,[4],inactive
same,outcome,[16],inactive
same,Potency,[8],inactive
same,max response,[9],-27.9% and -14.4%
same,Potency,[10],inactive
same,outcome,[11],inactive
same,Potency,[14],inactive
same,Potency,[17],inactive
same,max response,[5],0.892% (inactive) and -5.18% (inactive)
CO/N=C(/C(=O)N[C@@H]1C(=O)N2C(C(=O)OC(C)OC(C)=O)=C(COC(N)=O)CS[C@H]12)c1ccco1 (some centres not stated),Potency,[1],20.2 µM (active)
Nc1cccc(-c2csc(NC(=O)CCCCCCC(=O)NO)n2)c1,Potency,[1],inactive
Nc1nc(-c2ccc(Cl)c(Cl)c2)c(-c2ccncc2)s1,Potency,[1],inactive
CCCCCCCCCC(=O)OCCN1CCN(CC/C=C2/c3ccccc3Sc3ccc(Cl)cc32)CC1,Potency,[2],2.24 µM (active)
O=C1c2ccccc2C(=O)C1c1ccc2ccccc2n1,Potency,[6],34 µM (active)
same,Potency,[18],inactive
same,Potency,[7],inactive
same,Potency,[13],inactive
same,Potency,[8],inactive
same,outcome,[11],inactive
same,Potency,[14],1.37 µM (active) and 1.5 µM (active)
same,activation,[19],-1.78% (inactive) and 4.34% (inactive)
same,Potency,[5],39.8 µM (active)
CCC(O)OC(O)CC (configuration not stated),Potency,[6],> 92 µM (inactive)
same,Potency,[15],inactive
same,Potency,[13],inactive
same,Potency,[3],inactive
same,Potency,[8],inactive
same,outcome,[11],inactive
same,activation,[19],0.14% (inactive) [middle of 4 runs]
same,Potency,[17],inactive
CCc1cc2c(cc1CC)CC(NC[C@H](O)c1ccc(O)c3[nH]c(=O)ccc13)C2,Potency,[2],10 µM (active)

# Source: PubChem BioAssay (NCATS)
